Source: the supplement of paper PMC11732987, “Enantioselective OTUD7B fragment discovery through chemoproteomics screening and high-throughput optimisation” (Communications Chemistry, 2025)

Key:
Assay in all cases: log2 ratio of Biotin-Ahx-Ub-VS probe labelling (fragment/DMSO); higher = less target engagement (more negative = stronger competition), active = hit call of the paper (q ≤ 0.05, log2 ratio ≤ -1)
Conditions in all cases: compound concentration: 200 uM; treatment time: 3 h
USP34 = USP34 (UniProt Q70CQ2)
Sequence of USP34 (Q70CQ2 whole entry, the tested form may be a part): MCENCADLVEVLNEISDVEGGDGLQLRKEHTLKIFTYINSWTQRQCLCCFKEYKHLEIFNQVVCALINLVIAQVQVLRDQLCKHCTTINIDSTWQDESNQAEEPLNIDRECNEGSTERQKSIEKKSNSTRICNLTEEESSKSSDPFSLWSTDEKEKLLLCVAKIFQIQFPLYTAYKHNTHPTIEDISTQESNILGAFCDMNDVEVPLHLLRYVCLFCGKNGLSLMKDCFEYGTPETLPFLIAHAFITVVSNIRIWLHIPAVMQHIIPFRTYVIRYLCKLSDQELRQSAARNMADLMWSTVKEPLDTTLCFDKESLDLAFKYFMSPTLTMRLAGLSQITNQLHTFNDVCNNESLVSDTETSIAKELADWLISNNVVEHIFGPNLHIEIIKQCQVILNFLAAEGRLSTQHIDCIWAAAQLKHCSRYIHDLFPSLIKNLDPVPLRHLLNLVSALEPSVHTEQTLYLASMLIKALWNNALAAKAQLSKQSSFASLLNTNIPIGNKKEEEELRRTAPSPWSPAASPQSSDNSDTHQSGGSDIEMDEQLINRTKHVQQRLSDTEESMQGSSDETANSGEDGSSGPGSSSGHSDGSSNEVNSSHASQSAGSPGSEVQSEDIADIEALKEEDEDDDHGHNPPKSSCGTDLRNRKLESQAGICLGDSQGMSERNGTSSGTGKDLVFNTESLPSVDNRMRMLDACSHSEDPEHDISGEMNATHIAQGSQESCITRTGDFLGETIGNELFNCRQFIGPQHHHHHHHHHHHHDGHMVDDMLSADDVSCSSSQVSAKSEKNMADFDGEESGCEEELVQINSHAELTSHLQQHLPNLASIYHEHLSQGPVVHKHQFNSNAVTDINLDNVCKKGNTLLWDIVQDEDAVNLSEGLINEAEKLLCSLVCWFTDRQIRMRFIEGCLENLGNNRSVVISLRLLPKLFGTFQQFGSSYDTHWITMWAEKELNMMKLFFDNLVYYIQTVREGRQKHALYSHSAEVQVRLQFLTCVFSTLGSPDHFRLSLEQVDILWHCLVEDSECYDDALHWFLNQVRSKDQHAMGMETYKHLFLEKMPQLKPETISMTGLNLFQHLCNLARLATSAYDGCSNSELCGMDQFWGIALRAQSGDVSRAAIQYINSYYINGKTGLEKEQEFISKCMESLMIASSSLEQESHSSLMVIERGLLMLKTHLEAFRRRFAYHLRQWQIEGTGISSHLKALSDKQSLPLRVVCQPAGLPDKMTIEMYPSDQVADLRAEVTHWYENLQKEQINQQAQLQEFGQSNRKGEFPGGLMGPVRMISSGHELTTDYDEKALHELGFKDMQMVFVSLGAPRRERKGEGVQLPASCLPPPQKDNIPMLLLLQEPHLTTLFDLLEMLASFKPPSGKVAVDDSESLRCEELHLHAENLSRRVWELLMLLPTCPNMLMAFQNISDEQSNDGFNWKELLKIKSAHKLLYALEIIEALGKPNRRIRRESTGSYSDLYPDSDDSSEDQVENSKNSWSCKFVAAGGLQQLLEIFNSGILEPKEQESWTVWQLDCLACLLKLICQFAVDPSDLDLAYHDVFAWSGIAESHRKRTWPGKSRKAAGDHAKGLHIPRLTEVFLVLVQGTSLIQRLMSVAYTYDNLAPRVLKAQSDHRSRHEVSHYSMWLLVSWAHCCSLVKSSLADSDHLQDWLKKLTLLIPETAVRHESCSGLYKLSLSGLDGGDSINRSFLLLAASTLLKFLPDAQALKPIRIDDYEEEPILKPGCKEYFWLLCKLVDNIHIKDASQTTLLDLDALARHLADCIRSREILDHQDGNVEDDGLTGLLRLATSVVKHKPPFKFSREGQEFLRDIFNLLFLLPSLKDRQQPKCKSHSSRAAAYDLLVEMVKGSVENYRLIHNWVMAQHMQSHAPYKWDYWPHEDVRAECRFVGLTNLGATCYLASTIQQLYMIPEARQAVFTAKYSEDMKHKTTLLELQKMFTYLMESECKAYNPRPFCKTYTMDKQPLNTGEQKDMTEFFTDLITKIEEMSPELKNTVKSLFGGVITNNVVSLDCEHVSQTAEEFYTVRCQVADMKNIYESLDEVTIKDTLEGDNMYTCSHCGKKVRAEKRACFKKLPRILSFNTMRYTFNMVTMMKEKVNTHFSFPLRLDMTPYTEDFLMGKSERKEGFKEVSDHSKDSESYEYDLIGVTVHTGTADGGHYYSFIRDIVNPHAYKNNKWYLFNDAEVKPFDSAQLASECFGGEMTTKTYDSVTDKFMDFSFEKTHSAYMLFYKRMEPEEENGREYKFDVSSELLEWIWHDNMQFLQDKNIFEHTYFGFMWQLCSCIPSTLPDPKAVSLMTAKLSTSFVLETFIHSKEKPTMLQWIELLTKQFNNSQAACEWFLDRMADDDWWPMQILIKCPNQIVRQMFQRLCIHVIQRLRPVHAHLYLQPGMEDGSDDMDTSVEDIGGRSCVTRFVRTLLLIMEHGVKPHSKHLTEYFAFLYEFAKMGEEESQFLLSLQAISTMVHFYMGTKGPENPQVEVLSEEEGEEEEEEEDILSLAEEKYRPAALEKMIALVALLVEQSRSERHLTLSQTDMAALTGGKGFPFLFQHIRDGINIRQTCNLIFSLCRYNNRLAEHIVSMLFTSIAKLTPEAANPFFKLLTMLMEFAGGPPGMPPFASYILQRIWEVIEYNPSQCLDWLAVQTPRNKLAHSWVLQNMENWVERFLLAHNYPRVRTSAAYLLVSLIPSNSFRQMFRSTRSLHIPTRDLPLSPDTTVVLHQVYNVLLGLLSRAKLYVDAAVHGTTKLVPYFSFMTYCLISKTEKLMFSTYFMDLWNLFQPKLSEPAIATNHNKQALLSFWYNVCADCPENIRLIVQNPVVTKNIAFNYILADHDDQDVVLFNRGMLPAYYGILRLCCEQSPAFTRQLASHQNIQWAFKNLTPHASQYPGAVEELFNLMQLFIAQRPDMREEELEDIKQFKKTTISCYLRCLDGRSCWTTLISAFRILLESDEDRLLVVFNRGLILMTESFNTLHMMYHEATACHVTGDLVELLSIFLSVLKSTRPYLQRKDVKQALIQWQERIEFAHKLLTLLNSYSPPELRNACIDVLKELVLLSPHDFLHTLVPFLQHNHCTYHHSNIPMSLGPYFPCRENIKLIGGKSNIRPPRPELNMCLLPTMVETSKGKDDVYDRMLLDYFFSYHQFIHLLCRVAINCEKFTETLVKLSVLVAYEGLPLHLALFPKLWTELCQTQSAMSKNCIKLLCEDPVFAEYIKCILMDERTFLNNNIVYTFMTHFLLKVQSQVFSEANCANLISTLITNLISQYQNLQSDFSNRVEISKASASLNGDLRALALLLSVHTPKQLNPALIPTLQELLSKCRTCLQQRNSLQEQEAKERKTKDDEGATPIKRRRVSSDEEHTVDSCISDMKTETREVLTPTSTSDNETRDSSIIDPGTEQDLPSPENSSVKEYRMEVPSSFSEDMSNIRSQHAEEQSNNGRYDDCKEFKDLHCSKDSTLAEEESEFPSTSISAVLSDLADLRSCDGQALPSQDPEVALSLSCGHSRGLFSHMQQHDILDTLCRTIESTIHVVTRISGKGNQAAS
In short: (§1)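 The table lists average log2 ratios of fragment over vehicle, from an unpaired t-test on global-median-normalised Spectronaut label-free quantities. Proteins with ≥2 unique peptides were used. Samples were HEK293T lysate (495 µg) treated in triplicate with fragment at 200 µM or vehicle for 3 h, then with Biotin-Ahx-Ub-VS (0.5 µM final) for 1 h, with labelled DUBs NeutrAvidin-enriched and run by diaPASEF LC-MS/MS.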

USP36 = biological target: T1, USP36 (UniProt Q9P275)
T1 sequence (whole entry): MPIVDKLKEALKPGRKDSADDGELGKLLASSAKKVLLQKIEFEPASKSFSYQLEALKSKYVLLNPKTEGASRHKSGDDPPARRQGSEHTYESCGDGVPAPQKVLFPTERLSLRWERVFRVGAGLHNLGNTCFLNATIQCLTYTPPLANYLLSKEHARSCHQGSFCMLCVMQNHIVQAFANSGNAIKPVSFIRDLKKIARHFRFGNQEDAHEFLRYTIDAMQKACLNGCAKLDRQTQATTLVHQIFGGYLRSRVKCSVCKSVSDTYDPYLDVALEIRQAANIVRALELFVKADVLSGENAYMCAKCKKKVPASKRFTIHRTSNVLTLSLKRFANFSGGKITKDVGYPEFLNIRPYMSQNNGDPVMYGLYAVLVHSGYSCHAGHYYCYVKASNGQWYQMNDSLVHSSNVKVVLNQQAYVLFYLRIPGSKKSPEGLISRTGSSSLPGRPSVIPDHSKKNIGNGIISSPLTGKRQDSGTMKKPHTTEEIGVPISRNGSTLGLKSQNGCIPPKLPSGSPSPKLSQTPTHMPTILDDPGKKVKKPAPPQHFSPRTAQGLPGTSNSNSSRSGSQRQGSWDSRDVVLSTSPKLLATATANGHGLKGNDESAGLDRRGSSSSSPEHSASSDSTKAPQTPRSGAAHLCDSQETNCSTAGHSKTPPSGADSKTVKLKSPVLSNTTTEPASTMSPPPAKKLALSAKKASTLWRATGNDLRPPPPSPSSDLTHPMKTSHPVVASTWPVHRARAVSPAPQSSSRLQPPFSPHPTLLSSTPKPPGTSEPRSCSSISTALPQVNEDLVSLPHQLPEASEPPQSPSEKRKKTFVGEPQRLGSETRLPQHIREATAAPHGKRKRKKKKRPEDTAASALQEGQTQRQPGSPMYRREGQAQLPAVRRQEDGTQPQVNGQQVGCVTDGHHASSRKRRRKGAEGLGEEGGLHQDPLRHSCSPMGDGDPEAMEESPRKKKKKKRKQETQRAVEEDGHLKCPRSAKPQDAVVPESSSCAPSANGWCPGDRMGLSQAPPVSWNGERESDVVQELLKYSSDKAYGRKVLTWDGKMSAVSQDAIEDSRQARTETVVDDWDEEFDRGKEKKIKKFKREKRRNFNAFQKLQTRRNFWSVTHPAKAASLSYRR
In short: as §1

USP38 = biological target: T2, USP38 (UniProt Q8NB14)
T2 sequence (whole entry): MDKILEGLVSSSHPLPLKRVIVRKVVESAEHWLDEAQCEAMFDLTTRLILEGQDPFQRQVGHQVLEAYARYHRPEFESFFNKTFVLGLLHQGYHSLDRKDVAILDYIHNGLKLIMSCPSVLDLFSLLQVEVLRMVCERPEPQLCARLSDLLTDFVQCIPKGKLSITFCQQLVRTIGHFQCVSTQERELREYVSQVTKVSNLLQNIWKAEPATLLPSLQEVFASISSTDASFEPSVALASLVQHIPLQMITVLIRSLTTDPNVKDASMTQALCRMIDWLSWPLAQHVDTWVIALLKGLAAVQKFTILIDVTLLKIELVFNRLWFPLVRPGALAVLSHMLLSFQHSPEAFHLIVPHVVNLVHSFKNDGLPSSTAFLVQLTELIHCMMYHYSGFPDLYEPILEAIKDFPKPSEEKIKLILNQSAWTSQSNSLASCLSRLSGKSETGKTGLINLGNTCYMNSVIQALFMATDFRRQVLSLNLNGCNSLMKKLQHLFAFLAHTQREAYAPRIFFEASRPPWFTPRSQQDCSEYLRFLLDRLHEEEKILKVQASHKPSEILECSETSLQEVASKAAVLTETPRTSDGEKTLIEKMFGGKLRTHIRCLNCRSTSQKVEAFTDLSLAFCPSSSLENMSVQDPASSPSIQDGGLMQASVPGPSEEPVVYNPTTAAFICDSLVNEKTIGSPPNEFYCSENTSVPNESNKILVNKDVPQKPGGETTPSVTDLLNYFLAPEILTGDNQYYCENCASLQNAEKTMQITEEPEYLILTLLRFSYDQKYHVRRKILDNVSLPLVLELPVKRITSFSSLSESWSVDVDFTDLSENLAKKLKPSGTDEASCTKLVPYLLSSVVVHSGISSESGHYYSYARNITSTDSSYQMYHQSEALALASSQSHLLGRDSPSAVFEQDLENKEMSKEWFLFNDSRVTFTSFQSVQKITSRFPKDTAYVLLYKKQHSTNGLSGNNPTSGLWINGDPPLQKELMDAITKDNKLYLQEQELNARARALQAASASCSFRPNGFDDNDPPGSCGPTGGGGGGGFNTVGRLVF
In short: as §1

USP39 = biological target: T3, USP39 (UniProt Q53GS9)
T3 sequence (whole entry): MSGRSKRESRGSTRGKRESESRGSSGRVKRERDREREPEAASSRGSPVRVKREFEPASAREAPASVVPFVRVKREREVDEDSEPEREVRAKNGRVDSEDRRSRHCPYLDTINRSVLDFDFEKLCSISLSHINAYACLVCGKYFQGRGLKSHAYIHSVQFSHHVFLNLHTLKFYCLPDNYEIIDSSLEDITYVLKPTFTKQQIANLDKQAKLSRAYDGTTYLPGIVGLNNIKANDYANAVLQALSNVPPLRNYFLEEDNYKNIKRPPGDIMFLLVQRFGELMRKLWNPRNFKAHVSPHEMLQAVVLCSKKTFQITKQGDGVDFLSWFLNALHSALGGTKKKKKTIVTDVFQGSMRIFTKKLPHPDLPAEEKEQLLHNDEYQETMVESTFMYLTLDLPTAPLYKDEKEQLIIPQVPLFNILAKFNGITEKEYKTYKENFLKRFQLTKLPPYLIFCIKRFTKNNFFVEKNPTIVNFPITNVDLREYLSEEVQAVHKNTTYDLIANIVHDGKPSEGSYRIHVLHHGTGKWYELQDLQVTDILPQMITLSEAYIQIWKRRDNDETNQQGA
In short: as §1

USP4 = biological target: T4, USP4 (UniProt Q13107)
T4 sequence (whole entry): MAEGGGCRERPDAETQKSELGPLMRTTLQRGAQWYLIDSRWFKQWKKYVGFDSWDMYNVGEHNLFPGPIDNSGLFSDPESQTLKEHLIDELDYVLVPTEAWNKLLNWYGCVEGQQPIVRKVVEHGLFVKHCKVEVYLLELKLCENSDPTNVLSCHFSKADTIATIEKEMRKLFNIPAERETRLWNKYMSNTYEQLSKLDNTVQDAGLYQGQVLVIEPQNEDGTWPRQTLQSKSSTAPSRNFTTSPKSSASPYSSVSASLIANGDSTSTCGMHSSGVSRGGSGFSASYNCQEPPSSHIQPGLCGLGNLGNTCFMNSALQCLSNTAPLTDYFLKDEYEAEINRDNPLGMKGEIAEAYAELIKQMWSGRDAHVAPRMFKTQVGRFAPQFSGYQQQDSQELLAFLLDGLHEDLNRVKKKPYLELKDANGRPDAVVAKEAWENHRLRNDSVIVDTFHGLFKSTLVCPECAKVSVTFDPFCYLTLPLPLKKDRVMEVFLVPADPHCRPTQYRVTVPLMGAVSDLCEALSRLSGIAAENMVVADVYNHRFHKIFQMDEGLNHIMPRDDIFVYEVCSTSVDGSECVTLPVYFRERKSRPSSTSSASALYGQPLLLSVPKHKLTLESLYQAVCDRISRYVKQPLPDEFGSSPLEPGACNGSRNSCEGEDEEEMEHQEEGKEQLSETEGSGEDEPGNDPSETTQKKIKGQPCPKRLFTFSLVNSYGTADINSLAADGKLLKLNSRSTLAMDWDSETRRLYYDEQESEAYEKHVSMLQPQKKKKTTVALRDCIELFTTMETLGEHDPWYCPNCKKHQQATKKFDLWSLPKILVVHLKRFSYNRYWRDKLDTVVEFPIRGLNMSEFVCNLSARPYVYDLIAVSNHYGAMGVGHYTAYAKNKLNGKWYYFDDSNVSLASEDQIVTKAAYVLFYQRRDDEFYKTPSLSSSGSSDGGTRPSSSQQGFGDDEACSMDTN
In short: as §1

Measured: log2 ratio of Biotin-Ahx-Ub-VS probe labelling

CC(NC(=O)CCl)c1noc(Cc2ccccc2)n1 (stereo not given)
inactive: USP34 -0.0517 | USP36 -0.338 | USP38 -0.21 | USP39 -0.245 | USP4 -0.142
